# Assay outcomes as filed in PubChem.
# Only a selection was taken, and hits are over-represented in it overall.
# Hedgehog inh: Hedgehog pathway signaling inhibitors, primary screen, luminescence, Shh-LIGHT2 cells, Gli-luciferase. Shh-LIGHT2 Gli-luciferase reporter, 30 h. inhibition, % (concentration not given with the values). 22,000 tested, 2.1% active. AID 2313, 2010;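 active = mean inhibition across valid replicates above about 65%, limit read from the data; inconclusive = mean under the limit, yet half or more replicates past it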;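 note: pathway switched on by Shh-conditioned medium diluted 1 in 25 in low serum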
# MITF inhib: inhibitors of MITF, primary screen, MITF inhibitor project, cell-based, luminescence; TRPM1 promoter luciferase, 24 h; inhibition, % (test concentration not listed); 37,000 tested, 0.28% active; AID 2240, 2010; in the data active = inhibition above about 85%; inconclusive = no clear call, values can overlap the other calls; inactive = below about 68%;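 note: human melanocyte line stably carrying TRPM1 promoter luciferase reporter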
# Active calls of the source: *; ? = inconclusive; . = not tested or not shown.
SMILES,Hedgehog inh,MITF inhib
CC(=O)OC1CCC2(C)C(=CCC3C4CCC(=O)C4(C)CCC32)C1 (stereo not drawn),-9,-2
CC(=O)OC[C@]12CCC(C)=C[C@H]1O[C@@H]1[C@H](O)[C@@H](OC(C)=O)[C@@]2(C)[C@]12CO2,109*,92*
C=C(CO)C(=O)O[C@H]1C/C(C)=C\CC/C(CO)=C\[C@H]2OC(=O)C(=C)[C@H]12,7,-15
O=C1CCCC2C3CC(CN12)[C@@H]1CCCCN1C3 (stereo partly drawn),3,-2
OC[C@H]1O[C@@H](Oc2ccc(/C=C/c3cc(O)cc(O)c3)cc2O)[C@H](O)[C@@H](O)[C@@H]1O,-18,.
O=C1C=C2C=C[C@@H]3C[C@@]2(O1)[C@H]1CCCCN31,72*,25
COc1ccc(CC2(CCc3ccncc3)C(=O)NC(=O)N(c3cccc(C)c3)C2=O)c(OC)c1 (stereo not drawn),.,-24
COC(=O)CC1=C(C(=O)OC)C2(C(=O)Nc3ccccc32)C(C(=O)OC)=C(N)O1 (stereo not drawn),-4,9
CC(=O)OC[C@]12C[C@H](O)C(C)=C[C@H]1O[C@@H]1[C@H](O)[C@@H](OC(C)=O)[C@@]2(C)[C@]12CO2,96*,90*
CCN1CC2(COC)CCC(O)C34C5CC6C(OC)CC(O)(C5C6O)C(C(OC)C23)C14 (stereo not drawn),-17,-2
C/C=C(/C)C(=O)OC1CCN2CC=C(COC(=O)C(O)(C(C)O)C(C)(C)O)C12 (stereo not drawn),-3,9
C[CH2][Hg][S]c1ccccc1C(=O)O,?,105*
COc1cc2c(c(OC)c1OC)-c1cc3c(cc1[C@H](OC(C)=O)[C@H]1COC(=O)[C@@H]1C2)OCO3,83*,26
C=CC1CN2CCC3(C(=O)Nc4ccccc43)C2CC1/C(=C/OC)C(=O)OC (stereo not drawn),10,5
CCC(C)[C@H]1O[C@]2(C=C[C@@H]1C)C[C@@H]1C[C@@H](C/C=C(\C)[C@@H](OC3C[C@H](OC)C(O[C@H]4C[C@H](OC)[C@@H](O)[C@H](C)O4)[C@H](C)O3)[C@@H](C)/C=C/C=C3\CO[C@@H]4[C@H](O)C(C)=C[C@@H](C(=O)O1)[C@]34O)O2 (stereo partly drawn),5,100*
COc1ccccc1OCCCn1cc(C(=O)c2ccccc2)c2ccccc21,.,9
C=C1C([C@]2(C)C(CC(=O)OC)[C@@](C)(COC(C)=O)OC(=O)C[C@@H]2OC(C)=O)[C@@H](OC=O)[C@H](OC(=O)C(OC(C)=O)C(C)CC)[C@@]2(C)[C@H](c3ccoc3)CC(=O)C12O (stereo partly drawn),-17,5
CCOC(=O)C1=C(N)Oc2c(c(=O)oc3ccccc23)C12C(=O)N(CC(=O)OC)c1ccccc12 (stereo not drawn),-9,5
COC1=CC(=O)O[C@@H](CCc2ccccc2)C1,-21,-2
C[C@@H]1O[C@@H](OC2CCC3(C)C4CCC5(C)C(C6=CC(=O)OC6)CCC5(O)C4CC[C@H]3C2)[C@H](O)[C@H](O)[C@H]1O (stereo partly drawn),18,2
Cc1c2ccncc2c(C)c2c1[nH]c1ccccc12,71*,28
C/C1=C/[C@@H](C)C/C=C/[C@H]2[C@@H]3O[C@]3(C)[C@@H](C)[C@H]3[C@H](Cc4c[nH]c5ccccc45)NC(=O)[C@]32C(=O)/C=C\C(=O)[C@@H]1O,102*,.
C/C1=C/C(=O)O[C@@H]2C[C@@H](CC[C@H](C)/C=C\CC1)O[C@@](O)([C@@H]1CSC(=O)N1)C2,102*,48
CCN1C[C@]2(C)CC[C@H](OC)[C@@]34C2[C@H](O)C([C@@H]13)[C@@]1(OC)C[C@H](OC)[C@H]2C[C@@H]4[C@@H]1[C@H]2O,-12,-13
Cn1cnc(-n2oo2)c1C#N,-38,29
COc1cc(C(=O)O[C@H]2[C@@H]3C=CO[C@@H](O[C@@H]4O[C@H](CO)[C@@H](O)[C@H](O)[C@H]4O)[C@@H]3[C@@]3(CO)O[C@@H]23)ccc1O,-26,-17
O=C(Cn1cc(C(=O)c2ccccc2)c2ccccc21)Nc1ccc(F)cc1,.,38
